NPSR antag: qHTS Assay for Antagonists of the Neuropeptide S Receptor: cAMP Signal Transduction; AID 1461, 2008; Q6W5P4; Potency, µM (doses to about 38.3 µM), for inactives: top-dose activity change, negative = inhibition, usual class: inhibitors; CHO-NPSR cells, cAMP TR-FRET, antagonist mode; 220,000 tested, 1% active; further: potency means the concentration at half of the fitted maximal effect; nearly all actives have a fitted effect of over 50% in size
Target sequence (Q6W5P4 whole entry, looked up): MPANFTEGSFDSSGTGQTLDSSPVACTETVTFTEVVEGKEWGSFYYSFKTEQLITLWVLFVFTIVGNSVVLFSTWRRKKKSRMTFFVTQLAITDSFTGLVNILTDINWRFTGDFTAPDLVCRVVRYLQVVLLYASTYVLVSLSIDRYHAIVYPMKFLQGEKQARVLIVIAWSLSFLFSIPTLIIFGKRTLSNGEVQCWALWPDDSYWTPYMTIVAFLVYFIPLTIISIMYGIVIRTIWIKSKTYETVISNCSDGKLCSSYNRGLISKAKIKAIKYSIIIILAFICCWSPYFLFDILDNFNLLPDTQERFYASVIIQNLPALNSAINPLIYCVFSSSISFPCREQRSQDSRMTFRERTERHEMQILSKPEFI
IMPase cell inh: qHTS Assay for Identifying the Cell-Membrane Permeable IMPase Inhibitors; CHO-M1 cells, IP1 accumulation, HTRF TR-FRET ratio; AID 901, 2007; Inositol monophosphatase 1 (Rattus norvegicus), P97697; inhibition (IP1 accumulation), % at 46.1 µM; 120,000 tested, under 10 active; active means well fitted curve in the direction sought with a large enough effect in the signal ratio, not every such curve was filed as active; inconclusive means small, poorly fitted or top-dose-only effect, or a change in a side signal; inactive means no such curve, though single readings can be large or run the other way; the % refers to the signal ratio;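 further: cells stimulated with carbachol in lithium chloride buffer; plate controls were DMSO basal wells for no effect and reference inhibitor wells for full effect; higher means more IMPase inhibition seen as more IP1 and lower FRET ratio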
Target sequence (P97697 whole entry, looked up): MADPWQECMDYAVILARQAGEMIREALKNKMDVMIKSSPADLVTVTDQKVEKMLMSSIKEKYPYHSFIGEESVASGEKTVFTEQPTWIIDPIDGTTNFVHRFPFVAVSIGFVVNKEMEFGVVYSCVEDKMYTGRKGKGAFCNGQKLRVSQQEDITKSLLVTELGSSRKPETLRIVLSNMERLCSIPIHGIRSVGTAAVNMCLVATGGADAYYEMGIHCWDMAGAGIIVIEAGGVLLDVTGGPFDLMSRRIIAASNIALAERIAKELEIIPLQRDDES
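CHO-M1 cells (CHO stably expressing M1 receptor), compound up to 46 uM final, stimulated with carbachol (50 uM as added) in buffer with 50mM LiCl, pH 7.4, 30 min at 37C. Cytosolic IP1 read by TR-FRET; AC50 from Hill fits.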
IMPase Li inh: qHTS Assay for Identifying the Cell-Membrane Permeable IMPase Inhibitors: Potentiation with Lithium; CHO-M1 cells, IP1 TR-FRET (IP-One), carbachol + lithium; Potency, µM (doses to about 59.4 µM), without a hit: top-dose activity, negative = IMPase inhibition, actives largely listed as inhibitors; 210,000 tested, 0.35% active; AID 1457, 2008;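 further: IP1 builds up when IMPase is blocked and the TR-FRET signal falls; potency means the concentration at half of the fitted maximal effect; plate controls were basal vehicle for no effect and high inhibitor control for full effect; nearly all actives have a fitted effect of over 50% in size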
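Lithium-sensitised IP1 accumulation assay; M1-expressing CHO cells treated 30 min at 37C with compound. Competitive antibody detection by time-resolved FRET followed a 10 min room-temperature lysis step.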
An asterisk follows results filed as active; ? = inconclusive; nt = not tested or not shown; [ ] = dose if it differs, or a comment. Shown is part of a subset that was picked to be rich in hits. Unless noted, the call rests on the fitted dose curve; in most records, active means well fitted curve in the direction sought with a large enough effect; inconclusive means small, poorly fitted or top-dose-only effect, or another doubt; inactive means no such curve, though single readings can be large; an effect the other way counts as inactive or inconclusive. Unless noted, on the % scale 0 is the no-effect control and ±100 the full control effect.

SMILES	NPSR antag	IMPase cell inh	IMPase Li inh
O=C(c1ccc(Br)o1)N1CCc2ccccc21	-3%	nt	-2%
CCOC(=O)c1c(C)n(C)c2ccc(O)c(CN3CCN(C)CC3)c12	-4%[46.1 µM]	7	18%[38.3 µM]
CN(C)S(=O)(=O)c1cccc(-c2nn(-c3ccccc3)cc2/C=C(\C#N)c2nc3ccccc3[nH]2)c1	-23%	1	-3%
CC12CC[C@@](C(=O)O)(C(=O)C1=O)C2(C)C	nt	nt	7%
CN(C)CCC[C@@H]1c2ccccc2Oc2ccc(C(F)(F)F)cc21	nt	nt	22%
CN1CCCc2cc3c(C(F)(F)F)cc(=O)oc3nc21	14%[46.1 µM]	?	10µM*
CN(C)S(=O)(=O)c1cccc(-c2nn(-c3ccccc3)cc2/C=C2\SC(=S)NC2=O)c1	7.9µM*	13	14%
COc1cc([C@@H]2c3cc4c(cc3[C@@H](OC3OC5COC(C)OC5C(O)C3O)[C@H]3COC(=O)[C@H]23)OCO4)cc(OC)c1O (some centres undefined)	nt	nt	1%
Cn1c(SCC(=O)NCc2ccco2)nnc1-c1c[nH]c2ccccc12	-9%[46.1 µM]	14	-5%[38.3 µM]
COc1ccc(CC(=O)Nc2ccc(-c3noc(-c4ccccc4OC)n3)cc2)cc1	-13%[46.1 µM]	10	11µM*
CCN1C(=O)C2(C(C(=O)c3ccc(C)o3)=C(O)C(=O)N2CCCN2CCOCC2)c2ccccc21 (centres undefined)	-8%[46.1 µM]	-10	?
CCN1CCN(Cc2c(O)ccc3c(=O)c(Oc4ccccc4C(C)C)c(C(F)(F)F)oc23)CC1	nt	-2	nt
CCCCCCCCCC[Si](C)(C)CCC(=O)N[C@@H](Cc1ccc(C)cc1)c1ccccc1	nt	4	nt
CCOC(=O)c1sc2nc(C3CC3)cc(-c3ccc(OC)cc3)c2c1N	22%[46.1 µM]	-13	-28%[38.3 µM]
Cc1ccc(-c2nn3c(-c4ccccc4C)nnc3c3ccccc23)cc1	nt	4	nt
COc1ccc(CNc2nc(SCc3cc(=O)n4cc(Cl)ccc4n3)nc3ccccc23)cc1	-11%[46.1 µM]	-10	nt
COc1cc2c(cc1OC)[C@@H]1C(=O)c3ccc4c(c3O[C@@H]1CO2)C=CC(C)(C)O4	nt	8	27%
Cn1c(=NC(=O)COc2ccccc2)sc2ccccc21	-33%	nt	13µM*
CSc1cnn(Cc2ccccc2)c(=O)c1SCc1ccccc1	?	nt	16%
Cc1cc(C)c2nc(-c3ccccn3)cc(C(=O)Nc3ccc(S(=O)(=O)Nc4cc(C)on4)cc3)c2c1	10µM*	3	10%[38.3 µM]
O=C(COc1ccccc1)Nc1ccc(-c2nnc(-c3ccco3)o2)cc1	-4%[46.1 µM]	3	13µM*
Cc1cc(C)c2nc(-c3ccccn3)cc(C(=O)Nc3ccc(S(=O)(=O)Nc4onc(C)c4C)cc3)c2c1	-56%	nt	2%
CC(=O)[C@@]1(O)CC[C@@H]2[C@@H]3CCC4=CC(=O)CC[C@@]4(C)[C@H]3CC[C@]21C	nt	-2	nt
Cc1cc(C)c(C)c(OCC(=O)Nc2ccc(S(=O)(=O)Nc3nc(C)cc(C)n3)cc2)c1	nt	-1	nt
Cc1nn(-c2ccc(Cl)cc2)c(=O)c2ccccc12	-33%	nt	1%
SMILES	NPSR antag	IMPase cell inh	IMPase Li inh
Cc1cc2nnc(SCC(=O)Nc3ccc(F)c(Cl)c3)n2c2ccccc12	nt	5	nt
Cc1c(N=C2C=C(Br)C(=O)C(Br)=C2)c(=O)n(-c2ccccc2)n1C	-28%	nt	6%
CC(C)(C)c1ccc(/C=C/C(=O)c2ccc(NC3=NCCCS3)cc2)cc1	7.9µM*	3	-16%
O=C(O)c1cc(-c2cccnc2)nc2ccc(Br)cc12	5µM*	nt	2.8µM*
CCC(Sc1nc(-c2ccccc2)c(C#N)c(=O)[nH]1)C(=O)Nc1cc(C)on1 (centres undefined)	?	?	11µM*
C#CC(=O)N(c1ccc(OC)c(OC)c1)C(C(=O)NC1CCCC1)c1cccs1 (centres undefined)	13µM*	-2[1.84 µM]	36%[38.3 µM]
O=[N+]([O-])c1ccc(O)c(C=Nc2ccc3nc(-c4ccccc4)[nH]c3c2)c1	-20%	nt	-14%
Nc1nc(SC/C=C\c2ccccc2)c2[nH]cnc2n1	nt	nt	13%
COc1c(C)cccc1C(=O)NC(=S)Nc1cccc2nsnc12	7.9µM*	nt	-5%
O=c1cc(/C=C/c2ccccc2)oc2ccccc12	5µM*	7	29%[38.3 µM]
Cc1cc(N2C(=O)C(O)=C(C(=O)c3ccco3)C2c2cccnc2)no1 (centres undefined)	14%[46.1 µM]	-17	?
COC(=O)CNC(=O)C(NC(=O)OCc1ccccc1)C(C)C (centres undefined)	-2%	nt	12%
CC(C)CC(=O)NC(=S)Nc1cccc2nsnc12	?	nt	-13%
COC(=O)[C@@H]1CCCN1C(=O)CCc1nnc(CCC2CCCCC2)o1	-9%	nt	4%
CN(C)C=Nc1ccc(Cl)c(Cl)c1	-17%	nt	nt
COc1cc(O)c(C(CCN2CCN(c3ccccc3)CC2)c2cc(OC)c(OC)c(OC)c2)c(OC)c1 (centres undefined)	5µM*	nt	nt
CCOC(=O)c1sc(=NC(=O)c2ccc(OC(C)C)cc2)n(C)c1C	5µM*	nt	?
CCC(Sc1nc2ccccc2[nH]1)C(=O)Nc1cc(C)on1 (centres undefined)	13%[46.1 µM]	?	33%[38.3 µM]
CCc1c2c(nc3ccc(OC)cc13)COC2	nt	nt	4%
COc1ccc(CC(=O)Nc2ccc(-c3nnc(-c4ccccc4)o3)cc2)cc1OC	?	-4	13µM*
CC1=NOC(=O)/C1=C\c1ccc(-c2cc(Cl)ccc2Cl)o1	10µM*	1	?
O=C(Nc1nnc(-c2ccc(F)cc2)s1)C1CCN(S(=O)(=O)c2ccc(Cl)cc2)CC1	-53%	nt	7.9µM*
BrC/C=C/CBr	nt	nt	11%
CCCCCCn1c2c(c(=N)c3c1CCC3)CCC2	2%[46.1 µM]	20	38%[38.3 µM]
COc1ccc(-c2nc3cnc(N4CCN(C)CC4)nc3n(Cc3cccs3)c2=O)cc1	nt	nt	26%
SMILES	NPSR antag	IMPase cell inh	IMPase Li inh
CN(C)c1ncc2nc(-c3cc(F)cc(F)c3)c(=O)n(Cc3cccs3)c2n1	nt	nt	5.6µM*
CN1CCN(c2ccc(Cl)cc2NC(=O)CCN2C(=O)c3ccccc3C2=O)CC1	-58%	nt	6%
COc1ccc(C2/C(=C(/O)c3ccc4c(c3)CC(C)O4)C(=O)C(=O)N2CCN2CCOCC2)cc1 (centres undefined)	-4%[46.1 µM]	-9	-13%[38.3 µM]
CCCn1c(NC(=O)c2ccc(Br)cc2)nc2ccccc21	?	?	28µM*
O=C(/C(N=Nc1cccc([N+](=O)[O-])c1)=C(/O)c1ccc(Br)cc1)C(F)(F)F	6.3µM*	nt	nt
CCOC(=O)c1ccc(/C=C2/C=C(c3ccccc3)N(c3ccc(Cl)c(C(=O)O)c3)C2=O)cc1	13µM*	nt	-3%
Cc1ccc(C(=O)C2=C(O)C(=O)N(c3ncccn3)C2c2ccc(Cl)cc2)o1 (centres undefined)	-51%	?	13µM*
COc1ccccc1CNc1cc(-c2ccoc2)ncn1	nt	nt	2%
CCc1nc(SCC(=O)Nc2nccs2)c2oc3ccccc3c2n1	-15%[46.1 µM]	-3	24%[38.3 µM]
C[N+](C)(C)CCCSc1nc2ccccc2[nH]1	nt	nt	-4%
